NS1 inh: inhibitors of influenza NS1 protein function; Potency, µM (doses to about 46.1 µM); 0.4% of 270,000 active; AID 2326; further: actives are rising curves; nearly all actives have a fitted effect of over 50% in size
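A cell-based growth assay was used: compounds that relieve NS1-induced slow growth of budding yeast raise OD600. Assay medium was yeast nitrogen base with ammonium sulphate and -URA supplement, pH 6.0, with 2% galactose.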
Cycloheximide cs: counter-screen for Shiga toxin inhibitors: cycloheximide protein synthesis inhibition | cell reporter, cycloheximide protein synthesis inhibition counterscreen | max response, % | 12% of 300,000 active | AID 2314; in the data active means max response mostly above about 13%, no sharp cut-off; inactive means mostly below about 14%; further: read at 38.3 µM for the half of the compounds with a filed dose
Shiga toxin inh: Shiga toxin inhibition. Vero cells, Shiga toxin protein synthesis inhibition reporter. inhibition, % at 38.7 µM. 9.2% of 290,000 active; in the data active means inhibition mostly above about 28%, no sharp cut-off; inactive means mostly below about 43%
LmPK inh: LmPK (Leishmania mexicana) enzyme inhibition. Potency, µM (highest dose often 57.5 µM), most hits filed as inhibitors. Q27686. purified LmPK, Kinase-Glo ATP luminescence, 1 h. 0.37% of 290,000 active; active means well fitted curve in the direction sought with a large enough effect; inconclusive means small, poorly fitted or top-dose-only effect, or another doubt; inactive means no such curve, though single readings can be large; an effect the other way counts as inactive or inconclusive
Target sequence (Q27686 whole entry, looked up): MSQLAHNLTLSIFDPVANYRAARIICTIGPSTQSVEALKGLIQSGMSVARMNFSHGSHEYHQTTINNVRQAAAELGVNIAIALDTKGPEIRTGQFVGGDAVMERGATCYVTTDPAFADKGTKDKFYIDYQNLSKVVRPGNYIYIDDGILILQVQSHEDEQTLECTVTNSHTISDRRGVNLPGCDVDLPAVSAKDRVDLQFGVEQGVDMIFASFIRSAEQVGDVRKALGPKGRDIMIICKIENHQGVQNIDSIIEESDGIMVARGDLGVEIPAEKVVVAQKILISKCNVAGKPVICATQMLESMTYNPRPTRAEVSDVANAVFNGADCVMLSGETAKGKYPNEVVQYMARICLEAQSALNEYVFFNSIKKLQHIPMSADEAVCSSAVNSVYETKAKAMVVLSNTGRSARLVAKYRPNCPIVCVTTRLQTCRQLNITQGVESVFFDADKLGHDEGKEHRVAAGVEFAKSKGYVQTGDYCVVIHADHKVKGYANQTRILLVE
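In 50 mM imidazole pH 7.2 with 7 mM MgCl2, LmPK (0.1 nM) turned over PEP (0.5 mM) and ADP (0.1 mM) for 1 h at room temperature. Luciferase read-out of ATP.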
FBPA Giardia inh: inhibitors of Giardia lamblia fructose-1,6-bisphosphate aldolase; purified Giardia FBPA; Potency, µM (highest dose often 59.6 µM), actives largely listed as inhibitors; 0.71% of 290,000 active; active means well fitted curve in the direction sought with a large enough effect; inconclusive means small, poorly fitted or top-dose-only effect, or another doubt; inactive means no such curve, though single readings can be large; an effect the other way counts as inactive or inconclusive; further: nearly all actives have a fitted effect of over 55% in size
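40 nM FBPA preincubated 10 min at RT with compound (up to 57.5 uM final), then substrate plus GAPDH/TPI/NAD/arsenate coupling and diaphorase/resazurin added. Fluorescence read after 20 min at RT, 525/598 nm.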
NS1 inh valid: validation of influenza NS1 protein function inhibitors. shares compounds with NS1 inh. influenza NS1 function cell assay, 15-point titration. activity change, negative = inhibition, % at 32.9 µM. 1,400 tested, under 10 active
PR8 titer: reduces influenza A/PR/8/34 replication in MDCK cells. shares compounds with NS1 inh. MDCK infected influenza A/PR/8/34, virus titer TCID50; hits give low values. 30% of 95 active. virus titer (log TCID50), log10 TCID50 at 5 µM; call rule not given here
Hits are given with their value; 0 = inactive; ? = inconclusive; - = no result given; + = active, no number. Only some compounds are listed: those with a hit (about 14% of all), similar ones and a draw of the others. Unless noted, the call rests on the fitted dose curve.

SMILES | NS1 inh | Cycloheximide cs | Shiga toxin inh | LmPK inh | FBPA Giardia inh | NS1 inh valid | others
Cc1cccc(/C=C(\C#N)C(=O)Nc2ccccn2)c1 | 0 | 0 | 0 | 0 | ? | -
Cc1ccc(-n2nc3c(c2NC(=O)/C=C\c2ccc4c(c2)OCO4)CSC3)c(C)c1 | 8.9µM | 0 | 0 | 0 | 0 | 0
N#C/C(=C\c1cn(CCOc2ccccc2)c2ccccc12)C(=O)NCc1ccco1 | ? | 16.0 | 0 | 0 | 0 | 0
CSc1ccccc1C(=O)C1CCCN(C(=O)c2cc(C(C)C)no2)C1 (centres undefined) | 0 | 0 | 0 | 0 | 0 | -
O=C(Nc1cccc(Cl)c1)O/N=C\c1ccncc1 | 0 | 0 | 0 | 0 | 0 | -
CCn1c2ccc(C)cc2c2nnc(SCCN3CCOCC3)nc21 | 0 | 0 | 0 | 0 | 0 | -
O=C(Cc1cn(-c2ccccc2)nc1-c1ccccc1)N1CCCCC1 | 0 | 0 | 0 | 0 | 0 | -
O=C(NCc1ccc2c(c1)OCO2)C12CN(Cc3ccccc3)CC1C(c1cccc([N+](=O)[O-])c1)=NO2 (centres undefined) | 13µM | 0 | 0 | 0 | 0 | 0
O=C(/C=C/c1cccc([N+](=O)[O-])c1)N1CCOCC1 | 0 | 0 | 0 | 0 | 0 | -
COc1ccccc1NC(=O)CN(c1ccc(C)cc1)S(=O)(=O)c1c(C)n[nH]c1C | ? | 0 | 0 | 0 | 0 | 0
COC(=O)COc1ccc(S(=O)(=O)NCc2ccc3c(c2)OCO3)cc1 | 0 | 0 | - | 0 | 0 | -
COc1cccc(CN(C(=O)c2ccccc2Br)C2CCS(=O)(=O)C2)c1 (centres undefined) | 0 | 0 | 0 | 0 | - | -
Cc1ccc2c(c1)c(C)c(C)n2CC(O)Cn1nc(C)cc1C (centres undefined) | 0 | 0 | 0 | 0 | 0 | -
Cc1onc(-c2ccccc2Cl)c1C(=O)Nc1nnc(-c2cccc([N+](=O)[O-])c2)s1 | 10µM | 0 | 0 | 0 | ? | 0
CN(C)CCc1c[nH]c2ccc(CC3COC(=O)N3)cc12 (centres undefined) | - | - | - | - | 0 | -
COC(=O)c1c(NC(=S)Nc2cc(OC)c(Cl)cc2OC)sc2c1CCCCC2 | 11µM | 0 | 0 | 0 | 0 | 0 | PR8 titer=0
CCOc1ccc2nc(Cl)c(C3CC(c4ccco4)=NN3S(=O)(=O)c3ccccc3)cc2c1 (centres undefined) | 10µM | 0 | + | 0 | 0 | 0
COc1ccc(Cl)cc1-c1nc(N)nc(N(C)C)n1 | 0 | 0 | 0 | 0 | 0 | -
Cc1cc(C(=O)Nc2cc(Br)ccc2O)on1 | 0 | 0 | 0 | 0 | 0 | -
COC(=O)c1ccc(NC(=S)N2CCN(CCO)CC2)cc1 | 0 | 0 | 0 | 0 | 0 | -
Cc1ccc(Oc2ccc(Oc3ccc(C)cc3)nn2)cc1 | 0 | 0 | 0 | 0 | 0 | -
CCC1CN(C(=O)N2CCC(C(=O)NCCc3ccccc3)CC2)c2ccccc2O1 (centres undefined) | 0 | 0 | 0 | 0 | - | -
O=C(NCCCn1ccnc1)c1ccc(C(F)(F)F)cc1 | 0 | 0 | 0 | 0 | 0 | -
Cc1ccccc1C(=O)Nc1cccc(NC(=S)NC(=O)c2cccs2)c1 | 0 | 0 | 0 | 0 | 0 | -
COc1cccc2c(=O)c(C(=O)NCc3cccs3)c[nH]c12 | 1.4µM | 53 | 76 | 0 | 0 | 0
SMILES | NS1 inh | Cycloheximide cs | Shiga toxin inh | LmPK inh | FBPA Giardia inh | NS1 inh valid | others
COc1cccc(-c2nc(N3CCC(C)CC3)c3ccccc3n2)c1O | 20µM | 0 | 0 | 0 | 0 | 0
CCOC(=O)N1CCN(c2c(NCCCN(CC)Cc3ccccc3)c(=O)c2=O)CC1 | 1µM | 0 | 0 | 0 | 0 | 0
O=C(NCc1ccc(C(F)(F)F)cc1)C12CN(Cc3ccccc3)CC1C(c1cccc([N+](=O)[O-])c1)=NO2 (centres undefined) | 13µM | 0 | 0 | 0 | 0 | 0
CN1CC[C@@]2(C)c3cc(O)ccc3N(C)C12 (some centres undefined) | 13µM | - | - | - | 2.8µM | 0
O=S(=O)(NN1CCOCC1)c1cc(Cl)cc(Cl)c1O | 0 | 0 | 0 | 0 | 0 | -
CCOC(=O)C(NC(C)=O)C(=O)Nc1ccc(C(C)(C)C)cc1 (centres undefined) | 0 | 0 | 0 | 0 | 0 | -
CCCCCCCC/C=C\CCCCCCCC(=O)OCC(CO)OC(=O)CCCCCCC/C=C\CCCCCCCC (centres undefined) | - | - | - | - | 0 | -
CCN(CC)c1nc(N)n(CCSC(=S)N(C)C)c(=O)n1 | ? | 0 | 0 | 0 | 0 | 0
Cc1ccc(C(C)C)cc1S(=O)(=O)Nc1cccnc1 | 0 | 0 | 0 | 0 | 0 | -
CCC(=O)Nc1ccc2c(c1)N(C(C)=O)c1ccccc1CC2 | 0 | 0 | 0 | 0 | 0 | -
COc1ccc(Br)cc1C1CC(=O)N2CN(Cc3ccccc3)CSC2=C1C#N (centres undefined) | 11µM | 0 | 0 | 0 | ? | 0
Cc1nc2ccc(C(=O)N3CCN(Cc4ccccc4)CC3)cc2[nH]1 | 0 | 0 | 0 | 0 | - | -
COc1cccc(NC(=S)N2CCc3cc(OC)c(OC)cc3C2COc2ccc3c(C)cc(=O)oc3c2)c1 (centres undefined) | 8.9µM | 0 | 0 | 0 | 0 | 0
O=C(Nc1ccccc1)OC[C@H](CN1CCCCC1)OC(=O)Nc1ccccc1 | - | - | - | - | 0 | -
CC(C)=CCC[C@](C)(O)C1CC=C(C)CC1 (some centres undefined) | - | - | - | - | 0 | -
N#CCCCC[N+]12CN3CN(CN(C3)C1)C2 | 0 | - | - | - | - | -
c1ccc(-n2c(SCC3CCCCO3)nnc2-c2cccs2)cc1 (centres undefined) | ? | 0 | 0 | 0 | 0 | ?
Oc1ccccc1CNCCCN1CCOCC1 | 0 | 0 | - | 0 | 0 | -
CCNc1ncc2nc(-c3ccc(OC)cc3)c(=O)n(Cc3ccc(F)cc3)c2n1 | - | - | - | - | 0 | -
Cc1cc(NS(C)(=O)=O)c(=O)n(Cc2c(F)cccc2Cl)c1 | 0 | 0 | - | 0 | 0 | -
Cc1ccccc1NC(=O)N1CCC(NC(=O)C2CCCCC2)CC1 | 0 | 0 | 0 | 0 | 0 | -
Oc1ccc(NC(=S)N=Nc2c(O)[nH]c3ccc(Br)cc23)cc1 | - | 0 | 0 | 0 | 0 | -
COc1cc(CNC2CCCCC2OC)cc(OC)c1 (centres undefined) | - | 0 | 0 | 0 | ? | -
Cc1c(C)c2ccc(OC(C)C(=O)N[C@@H](Cc3c[nH]c4ccccc34)C(=O)O)c(C)c2oc1=O (some centres undefined) | 10µM | 0 | 0 | 0 | 0 | 0
CCC(CO)NC(=O)[C@@H]1C=C2c3cccc4[nH]cc(c34)C[C@H]2N(C)C1 (some centres undefined) | 35µM | - | - | - | 0 | 0
